Sampled rows, rich in hits. Any-hit rate of the full collection: about 0.51%.
E coli growth-1: counter-screen for AddAB inhibitors: E. coli growth inhibition; AID 449728; E. coli V3065 growth, OD600 absorbance, 18 h; 330,000 compounds, 0.27% hits; inhibition, % at 11.9 µM;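 active means inhibition above the campaign's mean inhibition across all tested compounds plus 3 SD, cut at about 9.9% in these data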;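 further: uninfected addAB+ strain grown without phage in ampicillin broth; 0% = DMSO wells and 100% = ciprofloxacin 0.95 µg/ml wells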
AddAB inh: less growth of phage-infected E. coli with AddAB | E. coli expressing H. pylori AddAB, absorbance growth | inhibition, % at 11.9 µM | 330,000 compounds, 0.29% hits | AID 435030; in the data active means inhibition above about 12%;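 further: 0% = vehicle wells of infected cells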
phage Ecoli inh: E. coli growth loss with phage present; inhibition, % at 11.9 µM; growth absorbance; AID 651602; 360,000 compounds, 0.26% hits; in the data active means inhibition above about 11%
Tat export inh: E. coli Tat transport inhibition. E. coli MC4100 TorA-mCherry Tat export, fluorescence. inhibition, % at 10 µM. 340,000 compounds, 0.036% hits;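 active means mean replicate inhibition at least 50% and at least half of replicates individually reaching 50%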;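 further: exported cargo escapes ClpAP degradation while cytoplasmic cargo is degraded and loses fluorescence; 0% = median of neutral control wells and 100% = median of NaSCN control wells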
E coli growth-2: blocks Escherichia coli growth; 330,000 compounds, 0.21% hits; AID 1053175; OD600, 23 h; hits give low values; OD600 absorbance (concentration not given with the values);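 active means OD600 absorbance below the run mean of sample wells minus 3.6 SD, in any replicate, cut at about 0.56 in these data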
AddAB conf: growth loss of T4-infected E. coli expressing H. pylori AddAB, confirmed. shares compounds with AddAB inh. 880 compounds, 64% hits. AID 488942. E. coli V3065 expressing H. pylori AddAB, T4 phage, OD; T4 phage with gene 2 nonsense mutations. inhibition, % at 11.9 µM;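 active means mean inhibition above a set limit taken from the earlier primary screen, cut at about 13% in these data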;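 further: higher means less bacterial growth since AddAB block lets phage replicate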
RecBCD counter: counter-screen: growth loss of RecBCD+ E. coli with mutant T4 phage | E. coli V66 + mutant T4 phage, OD growth | shares compounds with AddAB inh | 880 compounds, 73% hits | inhibition, % at 11.9 µM;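 active means mean inhibition above the mean of solvent-only control wells plus 3 SD, cut at about 4% in these data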;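 further: optical density read after an 18 h incubation at 37 °C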
bact viab count: reduces bacterial viability, AddAB inhibitor counter-screen; shares compounds with AddAB inh; absorbance (AddAB counterscreen); inhibition, % at 11.9 µM; 880 compounds, 35% hits; AID 488956; in the data active means inhibition above about 25%
RecBCD conf: growth loss of phage-infected V66 E. coli, RecBCD confirmation screen; shares compounds with phage Ecoli inh; E. coli V66 + T4 2- phage, growth OD; inhibition, % at 11.9 µM; 890 compounds, 45% hits; AID 651982;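 active means mean inhibition over triplicates exceeding the hit threshold derived in the original primary screen, cut at about 11% in these data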
Ecoli viability: inhibits E. coli viability, flagging RecBCD hits as nonselective. AID 651983. shares compounds with phage Ecoli inh. absorbance (OD) growth. inhibition, % at 11.9 µM. 890 compounds, 29% hits; in the data active means inhibition above about 20%;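 further: E. coli strain V66 grown with compound alone and no phage infection; 0% = bacteria with DMSO vehicle only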
AddAB phage OD: growth loss of phage-infected AddAB E. coli, RecBCD counter-screen. 890 compounds, 45% hits. E. coli expressing H. pylori AddAB + T4 phage, OD growth; gene 2 mutant T4, recBCD-deleted host. inhibition, % at 11.9 µM. shares compounds with phage Ecoli inh;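 active means mean inhibition above the solvent-only control wells' mean plus 3 SD, cut at about 22% in these data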;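 further: higher means less bacterial growth from phage killing when AddAB is blocked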
* marks the source's active call; other numbers are inactive results; · = no result given; ! = not active in a repeat.

SMILES	E coli growth-1	AddAB inh	phage Ecoli inh	Tat export inh	E coli growth-2	RecBCD conf	Ecoli viability	AddAB phage OD	others
Nc1nonc1C(=O)N/N=C/c1ccc([N+](=O)[O-])o1	8	17*	18*	-16	·	8	5	61*	AddAB conf=99*;RecBCD counter=6.7*;bact viab count=16
C=CC[N+]1(C)CC[C@]23c4c5ccc(O)c4OC2C(=O)CC[C@@]3(O)C1C5 (stereo not given in full)	·	·	·	·	0.7	·	·	·
CN1CCN(c2ccc([N+](=O)[O-])c3no[n+]([O-])c23)CC1	103*	102*	30*	51*	0.057*	14*	17	101*	AddAB conf=101*;RecBCD counter=19*;bact viab count=89*
O=C(Cc1cccs1)N1CCC2(CC1)OCCO2	11*	8	1	-3	0.68	·	·	·
Cc1[nH]c2ccc(OC(F)(F)F)cc2c1CCNCc1ccc(Cl)cc1	·	·	2	-9	0.5*	·	·	·
CCn1nc(-c2ccccc2)nc2c(=O)n(C)c(=O)nc1-2	3	3	·	-6	0.61	·	·	·
Cc1nn(Cc2ccccc2)c(C)c1C(=O)NCc1ccccc1	1	2	1	55*	0.68	·	·	·
Oc1cc(Cl)c(Cl)c(Cl)c1	·	·	3	-13	0.068*	·	·	·
O=[N+]([O-])c1c(Cl)c(Cl)c(Cl)c(Cl)c1Cl	·	·	1	-5	·	·	·	·
CC(N)Cc1cnc[nH]1 (stereo not given)	·	·	·	·	0.69	·	·	·
O=C1NC(=O)N(c2ccc3c(c2)OCO3)C(=O)C1=Cc1ccc(N2CCCC2)o1	·	·	·	·	0.69	·	·	·
CN(C)[C@@H]1C(=O)C(C(N)=O)=C(O)[C@@]2(O)C(=O)C3=C(O)c4c(O)cccc4[C@@](C)(O)[C@H]3[C@H](O)[C@@H]12	-1	1	3	6	·	·	·	·
CCN(CC)S(=O)(=O)c1ccc(N=Cc2c(O)n(-c3ccccc3)c(=O)[nH]c2=O)cc1	1	0	2	-9	0.72	·	·	·
O=C(c1ccc(N2CCCCC2)c([N+](=O)[O-])c1)N1CCC2(CC1)OCCO2	0	5	2	4	0.52*	·	·	·
CCC(C)NC(=O)CCC(=O)OC1O[C@H]2OC3(C)CC[C@H]4[C@H](C)CCC(C1C)C24OO3 (stereo not given in full)	·	·	9	6	0.5*	·	·	·
COC(=O)C1=C(c2ccc3ccccc3c2)CC2CCC1N2C(=O)NCCCOC(C)C (stereo not given)	·	·	·	·	0.7	·	·	·
C[C@@H]1CC[C@H]2[C@@H](C)C(=O)O[C@@H]3O[C@@]4(C)CC[C@@H]1[C@]32OO4	-1	4	2	6	0.45*	·	·	·
COC(=O)C1=C(c2ccc(Cl)c(C(F)(F)F)c2)CC2CCC1N2C(=O)NCc1ccc2c(c1)OCO2 (stereo not given)	·	·	·	·	0.68	·	·	·
CC(C)CC(N(C)C)C1(c2ccc(Cl)cc2)CCC1 (stereo not given)	27*!	37*!	2	-6	0.52*!	·	·	·	AddAB conf=100*;RecBCD counter=3;bact viab count=67*
C[C@]12CCC(=O)C(O)=C1CCC1C2CC[C@]2(C)C(=O)CCC12 (stereo not given in full)	·	·	·	·	0.66	·	·	·
COC(=O)C1=C(c2ccc(OC(F)(F)F)cc2)CC2CCC1N2C(=O)NCCO (stereo not given)	·	·	·	·	0.67	·	·	·
Oc1c(Cl)cccc1Cc1cc(Cl)cc(Cl)c1O	·	·	15*	5	0.38*	5	8	6
N/C(=N\[N+](=O)[O-])N/N=C/c1ccc(O)cc1	1	1	2	0	·	·	·	·
CCC(C)C(NC(=O)CCCNC(=O)CCC(=O)OC1O[C@H]2OC3(C)CC[C@H]4[C@H](C)CCC(C1C)C24OO3)C(=O)O (stereo not given in full)	4	3	5	5	·	·	·	·
CC1CCCN(c2ccc(C(=O)N3CCC4(CC3)OCCO4)cc2[N+](=O)[O-])C1 (stereo not given)	-2	1	-1	12	·	·	·	·
COC1C(OC(=O)c2ccc(C)[nH]2)C(O)C(Oc2ccc3c(O)c(NC(=O)c4ccc(O)c(CC=C(C)C)c4)c(=O)oc3c2Cl)OC1(C)C (stereo not given)	-1	3	9	-24	0.052*	·	·	·
CN(C)c1ccc(/C=C/c2cc[n+](C)c3ccccc23)cc1	·	·	0	-299	·	·	·	·
Cc1ccc(-c2nc(N3CCOCC3)s[n+]2-c2ccccc2)cc1	-2	-2	2	0	0.51*	·	·	·

Compound activity: PubChem, several laboratories
